# PubChem BioAssay (Tox21)
# Results filed as inconclusive are left out. A call without a number means that no potency is given here. Values without a mark were called inactive. Activity calls are given as the source filed them. Unless noted, calls come from the whole dose curve; as a rule, active = well fitted curve in the direction sought with a large enough effect in the repeat runs; inconclusive = weak or mixed curves; inactive = no such curve, though single readings can be large; an effect the other way counts as inactive or inconclusive.
# What was measured:
# [1] = qHTS assay to identify small molecule antagonists of the thyroid receptor (TR) signaling pathway - cell viability counter screen (AID 743064); note: nearly all actives have a fitted effect of over 50% in size; note: potency is the fitted concentration of half-maximal effect
# Procedure, shortened: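 CellTiter-Fluor readout, 30 min at 37 °C/5% CO2, following 23.5 h incubation of GH3.TRE-Luc cells with test compound and 1 nM T3 (final).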
# [2] = qHTS assay to identify small molecule antagonists of the thyroid receptor (TR) signaling pathway (AID 743065); note: series mostly up to about 70 µM; nearly all actives have a fitted effect of over 55% in size
# Procedure, shortened: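 Antagonism measured as loss of luciferase signal in GH3 cells stably carrying a TRE-luciferase reporter, co-treated with compound and T3 (1 nM final) for 23.5 h at 37 C. Viability was read in the same well by CellTiter-Fluor.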
# [3] = system: thyroid hormone receptor (rat, GH3 cells); assay: qHTS assay to identify small molecule agonists of the thyroid receptor (TR) signaling pathway (AID 743066; calls by dose curve)
# [4] = target: Estrogen receptor (Homo sapiens) (UniProt P03372); assay: qHTS assay to identify small molecule antagonists of the estrogen receptor alpha (ER-alpha) signaling pathway (AID 743069; active = well fitted curve in the direction sought with a large enough effect in the signal ratio in the repeat runs, not every such curve was filed as active; the % refers to the signal ratio)
# Estrogen receptor (Homo sapiens), sequence (P03372 whole entry, looked up): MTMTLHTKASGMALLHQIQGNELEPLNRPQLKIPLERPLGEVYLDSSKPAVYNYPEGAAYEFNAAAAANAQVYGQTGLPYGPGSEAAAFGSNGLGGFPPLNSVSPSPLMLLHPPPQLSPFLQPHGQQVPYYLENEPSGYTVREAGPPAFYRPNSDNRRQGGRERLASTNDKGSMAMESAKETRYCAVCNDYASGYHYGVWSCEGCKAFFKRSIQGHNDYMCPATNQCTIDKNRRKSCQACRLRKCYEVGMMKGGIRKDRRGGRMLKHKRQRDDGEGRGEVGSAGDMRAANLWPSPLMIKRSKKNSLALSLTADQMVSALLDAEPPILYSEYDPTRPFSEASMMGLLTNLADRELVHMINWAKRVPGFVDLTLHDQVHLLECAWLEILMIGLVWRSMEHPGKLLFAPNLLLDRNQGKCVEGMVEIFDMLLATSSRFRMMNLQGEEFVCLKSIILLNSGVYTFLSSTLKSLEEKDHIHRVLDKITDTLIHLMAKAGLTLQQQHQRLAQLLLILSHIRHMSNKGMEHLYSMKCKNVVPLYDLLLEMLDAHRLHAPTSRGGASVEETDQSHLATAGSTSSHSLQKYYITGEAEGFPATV
# Procedure, shortened: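 ER-alpha-UAS-bla GripTite HEK293 line; 2% charcoal-stripped FBS overnight; plated, 4 hr 37C/5% CO2; cpd in DMSO + 17beta-estradiol, 18 hr 37C; LiveBLAzer B/G FRET substrate 2 hr RT; fluorescence intensity.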
# [5] = qHTS assay to identify small molecule antagonists of the estrogen receptor alpha (ER-alpha) signaling pathway - cell viability counter screen (AID 743074; calls by dose curve;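 note: HEK293 cells carrying ER-alpha-UAS-bla reporter stimulated with 17beta-estradiol; nearly all actives have a fitted effect of over 45% in size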)
# [6] = target: Estrogen receptor (Homo sapiens) (UniProt P03372); assay: qHTS assay to identify small molecule agonists of the estrogen receptor alpha (ER-alpha) signaling pathway (AID 743075; calls by dose curve;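 note: HEK293 GripTite cells with ER-alpha and UAS-driven beta-lactamase reporter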)
# [7] = target: Estrogen receptor (Homo sapiens) (UniProt P03372); assay: qHTS assay to identify small molecule agonists of the estrogen receptor alpha (ER-alpha) signaling pathway using the BG1 cell line (AID 743079); note: nearly all actives have a fitted effect of over 20% in size; note: potency is the fitted concentration of half-maximal effect
# [8] = qHTS assay to identify small molecule antagonists of the estrogen receptor alpha (ER-alpha) signaling pathway using the BG1 cell line (AID 743080; calls by dose curve; note: series mostly up to about 70 µM; nearly all actives have a fitted effect of over 25% in size)
# Procedure, shortened: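 Antagonist mode: compounds in DMSO were pinned onto BG1-Luc-4E2 cells alongside 17beta-estradiol agonist, incubated 21.5 h, and ERE-driven luciferase measured with ONE-Glo. Cytotoxicity was multiplexed using CellTiter-Fluor fluorescence.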
# [9] = qHTS assay to identify small molecule antagonists of the estrogen receptor alpha (ER-alpha) signaling pathway using the BG1 cell line - cell viability counter screen (AID 743081);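 note: compound given together with 17beta-estradiol as the ER stimulus; nearly all actives have a fitted effect of over 45% in size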; note: potency is the fitted concentration of half-maximal effect; for activity change, negative = cytotoxicity: series mostly up to about 70 µM
# Aromatase (Homo sapiens) = Aromatase (Homo sapiens) (UniProt P11511); assay: qHTS assay to identify aromatase inhibitors (AID 743083); note: series mostly up to about 70 µM; nearly all actives have a fitted effect of over 55% in size
# Aromatase (Homo sapiens), sequence (P11511 whole entry, looked up): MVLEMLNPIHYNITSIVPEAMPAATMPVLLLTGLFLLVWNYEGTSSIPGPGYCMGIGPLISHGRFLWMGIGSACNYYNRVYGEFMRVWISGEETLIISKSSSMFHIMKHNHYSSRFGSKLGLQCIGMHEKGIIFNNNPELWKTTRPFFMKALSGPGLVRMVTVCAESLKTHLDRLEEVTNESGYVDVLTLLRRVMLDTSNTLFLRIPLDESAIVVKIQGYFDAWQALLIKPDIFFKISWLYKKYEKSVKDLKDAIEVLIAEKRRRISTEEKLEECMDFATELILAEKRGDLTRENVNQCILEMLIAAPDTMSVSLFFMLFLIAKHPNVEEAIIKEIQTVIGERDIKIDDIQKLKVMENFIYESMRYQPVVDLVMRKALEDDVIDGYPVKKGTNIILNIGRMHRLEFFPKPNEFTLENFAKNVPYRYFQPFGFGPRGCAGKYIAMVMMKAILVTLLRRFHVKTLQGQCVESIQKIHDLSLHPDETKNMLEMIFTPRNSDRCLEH
structure (smiles),measurement,setting,value
Cc1ccccc1CCO,Potency,[1],inactive
same,Potency,[2],inactive
same,outcome,[3],inactive
same,Potency,[4],inactive
same,outcome,[5],inactive
same,Potency,[6],inactive
same,Potency,[7],inactive
same,Potency,[8],inactive
same,Potency,[9],inactive
same,Potency,Aromatase (Homo sapiens),inactive
CC(C)=CCC[C@H](C)CCO,Potency,[1],inactive
same,Potency,[2],inactive
same,outcome,[3],inactive
same,Potency,[4],inactive
same,outcome,[5],inactive
same,Potency,[6],inactive
same,Potency,[7],inactive
same,Potency,[8],inactive
same,Potency,[9],inactive
same,Potency,Aromatase (Homo sapiens),inactive
O=C1C=CCCC1,Potency,[1],inactive
same,Potency,[2],inactive
same,outcome,[3],inactive
same,Potency,[4],inactive
same,outcome,[5],inactive
same,Potency,[6],inactive
same,Potency,[7],inactive
same,Potency,[8],inactive
same,Potency,[9],inactive
same,Potency,Aromatase (Homo sapiens),inactive
CC(C)=CCC/C(C)=C/C=N/O,Potency,[1],inactive
same,Potency,[2],inactive
same,outcome,[3],inactive
same,Potency,[4],inactive
same,outcome,[5],inactive
same,Potency,[6],inactive
same,Potency,[7],inactive
same,Potency,[8],inactive
same,Potency,[9],inactive
same,Potency,Aromatase (Homo sapiens),inactive
CCCC1CCOC(C)S1 (stereo unspecified),Potency,[1],inactive
same,Potency,[2],inactive
same,outcome,[3],inactive
same,Potency,[4],inactive
same,outcome,[5],inactive
same,Potency,[6],inactive
same,Potency,[7],inactive
same,Potency,[8],inactive
same,Potency,[9],inactive
same,Potency,Aromatase (Homo sapiens),inactive
CCCCCCCCCCCCSCCOCCO,Potency,[1],inactive
same,Potency,[2],inactive
same,outcome,[3],inactive
same,Potency,[4],inactive
same,outcome,[5],inactive
same,Potency,[6],inactive
same,Potency,[7],inactive
same,Potency,[8],inactive
same,Potency,[9],inactive
same,Potency,Aromatase (Homo sapiens),inactive
O=C1CCCN1CCO,Potency,[1],inactive
same,Potency,[2],inactive
same,outcome,[3],inactive
same,Potency,[4],inactive
same,outcome,[5],inactive
same,Potency,[6],inactive
same,Potency,[7],inactive
same,Potency,[8],inactive
same,Potency,[9],inactive
same,Potency,Aromatase (Homo sapiens),inactive
CCCC1CCCC(=O)O1 (stereo unspecified),Potency,[1],inactive
same,Potency,[2],inactive
same,outcome,[3],inactive
same,Potency,[4],inactive
same,outcome,[5],inactive
same,Potency,[6],inactive
same,Potency,[7],inactive
same,Potency,[8],inactive
same,Potency,[9],inactive
same,Potency,Aromatase (Homo sapiens),inactive
CC(CCl)OC(C)CCl (stereo unspecified),Potency,[1],inactive
same,Potency,[2],inactive
same,outcome,[3],inactive
same,Potency,[4],inactive
same,outcome,[5],inactive
same,Potency,[6],inactive
same,Potency,[7],inactive
same,Potency,[8],inactive
same,Potency,[9],inactive
CC(=O)c1ccc(Cl)c(Cl)c1Cl,Potency,[1],inactive
same,Potency,[2],inactive
same,outcome,[3],inactive
same,Potency,[4],inactive
same,outcome,[5],inactive
same,Potency,[6],inactive
same,Potency,[7],inactive
same,Potency,[8],inactive
same,Potency,[9],inactive
same,Potency,Aromatase (Homo sapiens),inactive
NC(=O)c1ccccc1,Potency,[1],inactive
same,Potency,[2],inactive
same,outcome,[3],inactive
same,Potency,[4],inactive
same,outcome,[5],inactive
same,Potency,[6],inactive
same,Potency,[7],inactive
same,Potency,[8],inactive
same,Potency,[9],inactive
same,Potency,Aromatase (Homo sapiens),inactive
COC=O,"activity change, negative = cytotoxic",[1],17.8% [at 8.44 µM]
same,"activity, negative = inhibition",[2],9.66% [at 8.44 µM]
same,activation,[3],0.249% [at 8.08 µM]
same,"activity, negative = inhibition",[4],29% [at 6.71 µM]
same,"activity, negative = cytotoxicity",[5],7.46% [at 6.72 µM]
same,activation,[6],2.27% [at 6.71 µM]
same,activation,[7],11.2% [at 8.47 µM]
same,"activity change, negative = inhibition",[8],1.93% [at 8.47 µM]
same,"activity change, negative = cytotoxicity",[9],4.5% [at 8.47 µM]
same,"activity, negative = inhibition",Aromatase (Homo sapiens),2.56% [at 8.47 µM]
O=Cc1ccc([N+](=O)[O-])cc1,Potency,[1],inactive
same,Potency,[2],inactive
same,outcome,[3],inactive
same,Potency,[4],inactive
same,outcome,[5],inactive
same,Potency,[6],inactive
same,Potency,[7],30.8 µM (active)
same,Potency,[8],inactive
same,Potency,[9],inactive
same,Potency,Aromatase (Homo sapiens),inactive
O=C(OCCOCCOCCOC(=O)c1ccccc1)c1ccccc1,Potency,[1],inactive
same,Potency,[2],inactive
same,outcome,[3],inactive
same,Potency,[4],inactive
same,outcome,[5],inactive
same,Potency,[6],inactive
same,Potency,[7],inactive
same,Potency,[8],inactive
same,Potency,[9],inactive
same,Potency,Aromatase (Homo sapiens),inactive
CCc1cnc(C(=O)O)c(C(=O)O)c1,Potency,[1],inactive
same,Potency,[2],inactive
same,outcome,[3],inactive
same,Potency,[4],inactive
same,outcome,[5],inactive
same,Potency,[6],inactive
same,Potency,[7],inactive
same,Potency,[8],inactive
same,Potency,[9],inactive
same,Potency,Aromatase (Homo sapiens),inactive
CC(C)(C(=O)O)c1ccc(C(O)CCCN2CCC(C(O)(c3ccccc3)c3ccccc3)CC2)cc1 (stereo unspecified),Potency,[1],inactive
same,Potency,[2],inactive
same,outcome,[3],inactive
same,Potency,[4],inactive
same,outcome,[5],inactive
same,Potency,[6],inactive
same,Potency,[7],inactive
same,Potency,[8],inactive
NC(=O)c1ccccc1C(N)=O,Potency,[1],inactive
same,Potency,[2],inactive
same,outcome,[3],inactive
same,Potency,[4],inactive
same,outcome,[5],inactive
same,Potency,[6],inactive
same,Potency,[7],inactive
same,Potency,[8],inactive
same,Potency,[9],inactive
same,Potency,Aromatase (Homo sapiens),inactive
CCCCCO,Potency,[1],inactive
same,Potency,[2],inactive
same,outcome,[3],inactive
same,Potency,[4],inactive
same,outcome,[5],inactive
same,Potency,[6],inactive
same,Potency,[7],inactive
same,Potency,[8],inactive
same,Potency,Aromatase (Homo sapiens),inactive
O=c1[nH][nH]c2ccccc12,Potency,[1],inactive
same,Potency,[2],inactive
same,outcome,[3],inactive
same,Potency,[4],inactive
same,outcome,[5],inactive
same,Potency,[6],inactive
same,Potency,[7],inactive
same,Potency,[8],inactive
same,Potency,[9],inactive
same,Potency,Aromatase (Homo sapiens),inactive
O=C1c2ccccc2C(=O)C1c1ccc2cc(S(=O)(=O)O)cc(S(=O)(=O)O)c2n1,Potency,[1],33.1 µM (active)
same,Potency,[2],inactive
same,outcome,[3],inactive
same,Potency,[4],inactive
same,outcome,[5],inactive
same,Potency,[6],inactive
same,Potency,[7],inactive
same,Potency,[8],inactive
same,Potency,[9],52.5 µM (active)
same,Potency,Aromatase (Homo sapiens),inactive
CCCCCCCCCCCC(=O)OCC,Potency,[1],inactive
same,Potency,[2],inactive
same,outcome,[3],inactive
same,Potency,[4],inactive
same,outcome,[5],inactive
same,Potency,[6],inactive
same,Potency,[7],inactive
same,Potency,[8],inactive
same,Potency,[9],inactive
same,Potency,Aromatase (Homo sapiens),inactive
CCCC(=O)OCCC(C)C,Potency,[1],inactive
same,Potency,[2],inactive
same,outcome,[3],inactive
same,Potency,[4],inactive
same,outcome,[5],inactive
same,Potency,[6],inactive
same,Potency,[7],inactive
same,Potency,[8],inactive
same,Potency,[9],inactive
same,Potency,Aromatase (Homo sapiens),inactive
Cc1nc(C)c(C)nc1C,Potency,[1],inactive
same,Potency,[2],inactive
same,outcome,[3],inactive
same,Potency,[4],inactive
same,outcome,[5],inactive
same,Potency,[6],inactive
same,Potency,[7],inactive
same,Potency,[8],inactive
same,Potency,[9],inactive
same,Potency,Aromatase (Homo sapiens),inactive
